From PubChem
TDP1 cell CPT: qHTS for Inhibitors of human tyrosyl-DNA phosphodiesterase 1 (TDP1): qHTS in cells in presence of CPT; chicken DT40 Tdp1-/-;hTDP1 cells + 20 nM CPT, ATP luminescence, 48 h; Potency, µM (titrated, usually from 46.2 µM), most hits filed as inhibitors; 420,000 compounds, 12% hits; AID 686979, 2013; note: nearly all actives have a fitted effect of over 55% in size
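Cell growth measured by CellTiter-Glo luminescence after a minimum 48 h, 37 C compound exposure with 20 nM CPT in Tdp1-knockout DT40 cells stably expressing hTDP1, seeded 400/well; qHTS titration format.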
HT1080 IDH1KD tx: qHTS for induction of synthetic lethality in tumor cells producing 2HG: qHTS for the HT-1080-IDH1KD cell line; HT-1080 IDH1 knockdown viability, ATP luminescence, 48 h; Potency, µM (titrated, usually from 46.1 µM), usual class: cytotoxic; 360,000 compounds, 2% hits
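Viability of IDH1-knockdown HT-1080 fibrosarcoma cells was assessed by CellTiter-Glo after 48 h at 37 °C with titrated compound; concentration-effect curves were classified by fit quality and response size.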
TDP1 cell noCPT: qHTS for Inhibitors of human tyrosyl-DNA phosphodiesterase 1 (TDP1): qHTS in cells in absence of CPT; DT40 Tdp1-/- hTDP1 cells, no CPT, ATP luminescence, 48 h; Potency, µM (top dose mostly 46.2 µM), most hits filed as inhibitors; 420,000 compounds, 15% hits; note: nearly all actives have a fitted effect of over 55% in size
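Chicken DT40 Tdp1-/- cells stably complemented with human TDP1 were seeded at 400 cells/well with DMSO in place of 20 nM camptothecin. After compound pinning, cells grew at least 48 hr at 37 °C; viability read by CellTiter-Glo luminescence.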
HT1080-NT tox: qHTS for induction of synthetic lethality in tumor cells producing 2HG: qHTS for the HT-1080-NT fibrosarcoma cell line. HT-1080-NT fibrosarcoma viability, CellTiter-Glo ATP luminescence, 48 h. Potency, µM (titrated, usually from 46.1 µM), actives largely listed as cytotoxic. 360,000 compounds, 1.6% hits. AID 686970, 2013;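 note: NT is the 2HG producing partner of a matched IDH1 knockdown line; nearly all actives have a fitted effect of over 55% in size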
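Fibrosarcoma NT cells, 750 per well in 5% FBS RPMI, were exposed to compound for 48 hours. Viability: CellTiter-Glo luminescence.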
IL1B secr inh: qHTS for Inhibitors of Inflammasome Signaling: IL-1-beta AlphaLISA Primary Screen; THP-1 LPS/ATP IL-1B secretion, AlphaLISA, 16 h; stronger effect = lower value; 360,000 compounds, 4.7% hits; AID 743279, 2014; activity change, % at 57.5 µM; in the data active = activity change below about -50%; inconclusive = mostly about -30% to -49%
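Secreted IL-1B measured by AlphaLISA bead assay after 16 h compound exposure of THP-1 cells; compounds (final up to 57.5 uM) added 1 h before LPS (250 ng/mL) and ATP (1.25 mM) stimulation; lower signal means less secretion.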
Numbers stand for hits; i = inactive; ? = inconclusive; nt = not tested or not shown; ! = repeats disagree; [ ] = remark or other dose. Compounds with a hit are over-represented: about 19% of the library has one in this group of screens. Unless noted, calls come from the whole dose curve; as a rule, active = well fitted curve in the direction sought with a large enough effect; inconclusive = small, poorly fitted or top-dose-only effect, or another doubt; inactive = no such curve, though single readings can be large; an effect the other way counts as inactive or inconclusive.

SMILES	TDP1 cell CPT	HT1080 IDH1KD tx	TDP1 cell noCPT	HT1080-NT tox	IL1B secr inh
COc1ccc(CCNC(=O)c2cc3c(-c4ccc(OC)c(OC)c4)nn(C)c3s2)cc1OC	2.6µM	nt	2.9µM	nt	nt
CC(=O)c1c(O)c(C)c(O)c2c1OC1=CC(=O)C(C(C)=O)C(=O)C12C (configuration not stated)	i	nt	i	nt	nt
COc1ccc(N2CCN(C(=O)Cc3ccc(Br)cc3)CC2)cc1	i	i	?	i	i
O=C(N/N=C/c1cccc([N+](=O)[O-])c1)c1cc(-c2ccc3c4c(cccc24)CC3)n[nH]1	?	i	?	i	i
CCc1ccc(C2c3c(oc4ccc(F)cc4c3=O)C(=O)N2c2nc(C)c(C(=O)OC)s2)cc1 (configuration not stated)	i	nt	i	nt	nt
Cc1ccc2c(N)[nH]nc2n1	i	i	i	i	i
COCCNC(=S)N/N=C/c1c2ccccc2cc2ccccc12	3.7µM	i	4.1µM	i	i
Cc1ccc(-n2c(-c3ccccc3)n[nH]c2=S)cc1	i	i	i	i	i
CCOC(=O)C1=NN(C(C)=O)C2(CC(=O)N(c3cccc(C)c3)C2=O)C1 (configuration not stated)	?	i	i	i	i
O=C(COc1ccc([N+](=O)[O-])cc1)Nn1cnnc1	i	?	i	i	i
Cc1ccc(/C=C/C(=O)N(Cc2cccs2)C2CCS(=O)(=O)C2)cc1 (configuration not stated)	?	i	21µM	i	i
CCN(CC)c1ccccc1/C=C/[n+]1ccc(CCCCI)c2ccccc21	0.63µM	nt	0.56µM	nt	nt
O=C(NC1CCCCCC1)C1CCN(S(=O)(=O)c2c(Cl)cccc2Cl)CC1	23µM	i	23µM	i	i
O=C(C(=NNc1ccccc1)C(=S)Nc1ccccc1)c1ccccc1	29.1µM	i	?	?	i
Cc1ccccc1-c1nc2cc(NC(=O)C3CC3)ccc2o1	i	i	?	i	i
CCn1c(O)c(/C=N/N=C2CCCCC2)c2cc(C3=NNC(=O)CC3)ccc21	8.2µM	i	10.3µM	i	i
COc1cc(OC)cc(C(=O)Nc2cccc(-c3cn4ccsc4n3)c2)c1	13µM	nt	18µM	nt	nt
Cn1c(=O)c2c(SCC(=O)NCc3ccco3)nc(-c3ccccc3Cl)nc2n(C)c1=O	?	i	23µM	i	i
CCn1cc(CN2CCCC(C(=O)c3ccc(-c4ccccc4)c(F)c3)C2)cn1 (configuration not stated)	18µM	21µM	23µM	?	-81
c1ccc(-c2nnc3sc(-c4cc5ccccc5o4)nn23)cc1	16.4µM	?	?	i	i
Cc1cc(C)c(NC(=O)CNC(=O)Cc2sc(C)nc2-c2ccc(F)cc2)c(C)c1	i	i	i	i	i
COc1ccc(/C=C/C(=O)OCC(=O)Nc2c(C)cccc2C)cc1	i	i	i	i	i
CCNC(=O)Cc1ccc(S(=O)(=O)N2CCOCC2)s1	i	i	i	i	i
CCC1CN(C(=O)Nc2cccc(C)c2)c2cc(C)ccc2O1 (configuration not stated)	?	i	20.6µM	i	i
Cc1ccc(NC(=O)c2sc3ncn(CC(=O)N4CCN(c5ccccn5)CC4)c(=O)c3c2C)cc1	i	i	?	i	i
SMILES	TDP1 cell CPT	HT1080 IDH1KD tx	TDP1 cell noCPT	HT1080-NT tox	IL1B secr inh
COc1ccc(/C=C/C(=O)Nc2cc(C)nn2-c2nc3ccccc3n2Cc2cccc([N+](=O)[O-])c2)cc1	i	i	i	i	i
Cc1ccc2c(=O)cc(C(=O)Nc3nnc(C)s3)oc2c1	i	nt	i	nt	nt
O=C(Cc1cccs1)N1CCN(c2cccc(Cl)c2)CC1	i	i	i	i	i
Cc1ccnc2nc(C(=O)NCCc3ccc(F)cc3)nn12	i	i	i	i	i
Cc1nn(Cc2cccc(F)c2)c(C)c1NC(=O)c1ccc(COc2ccccc2Cl)cc1	14.6µM	?	?	2µM	i
CCCc1cc(=O)n2[nH]c(NC(=O)c3ccc(C(C)(C)C)cc3)nc2n1	i	nt	i	nt	nt
O=C(NCc1ccccc1)c1cc(C2CCCCN2C(=O)c2ccccc2)on1 (configuration not stated)	18.4µM	i	13µM	i	i
CC(=O)c1ccc(NC(=O)CSc2nc(C)cc(C)c2C(N)=O)cc1	i	i	?	i	i
CCC(C)Sc1ccc(-c2nc3cnccn3c2NC2CCCCC2)cc1 (configuration not stated)	?	?	16.4µM	?	-51.7!
CN(C)c1ccc(C(=O)NCCCSc2ccccc2)cc1	i	i	i	i	i
COC(=O)[C@@]12C[C@@H](CC(=O)N3CCOCC3)C(=O)N(Cc3cccc4ccccc34)C1=CCC(C)(C)C2	16µM	i	?	i	i
O=C(CCc1nnc(C2CCCCC2)o1)N1CCN(Cc2ccccc2)CC1	i	i	i	i	i
C=Cn1cc[n+](CC(=O)c2ccc(Br)s2)c1	i	i	?	i	i
S=C(N/N=C/c1ccc(Br)cc1)N1CCCCC1	1.16µM	i	?	i	i
O=C(NC1CC1)c1cccc(NC(=O)C2CCC2)c1	i	i	i	i	i
Cc1ccc(S(=O)(=O)N2CCCCC2)cc1NC(=O)COC(=O)C1(C)CC1(Cl)Cl (configuration not stated)	i	i	i	i	i
C/C(=N\NC(=S)NC(C)C)c1ccccc1OC(F)F	2.9µM	i	3.3µM	i	i
Cc1ccc(CN2C(=O)C3(c4ccccc42)N(c2cccc(F)c2)C(=O)CS3(=O)=O)cc1 (configuration not stated)	15µM	nt	?	nt	nt
CCc1ccc(/C=C2\Oc3cc(OS(C)(=O)=O)ccc3C2=O)cc1	?	i	?	i	i
O=c1[nH]nc(CNc2ccc(O)cc2)c2ccccc12	?	?	21µM	i	-101
CCOc1ccc(CNS(=O)(=O)c2ccc(-c3coc(C)n3)cc2)cc1	?	nt	18µM	nt	nt
Cc1ccc(-n2nc3c(=O)n(CCCC(=O)NCc4ccccc4Cl)nc(C)c3c2C)cc1	?	i	18µM	i	i
COc1ccc(N2C(=O)CC(N3CCC(c4nc5ccccc5[nH]4)CC3)C2=O)cc1 (configuration not stated)	?	i	?	i	i
N#CCCn1cc(C(=O)O)c(-c2cc3ccccc3o2)n1	i	i	i	i	i
Cn1c(NCc2ccncc2)nc2cc(-c3ccsc3)sc2c1=O	i	i	i	i	i
COc1cc(-n2ccnc2SC)c(Cl)cc1Cl	?	i	18.4µM	i	i
